Results: the supplement of paper PMC10849652
The full data set covers some 8,800 targets. This sample favours those with a hit. About 0.5% of all pairs of compound and target were hits.

How the values were obtained:
Assay in all cases: log2 fold change, soluble protein after heating vs DMSO (PISA); higher = thermal stabilisation; K562 lysate, 10 uM; active = over 0.2 and 3.5 SD of the protein, either way, in both replicates (recomputed)
alvocidib = compound: CN1CC[C@H](c2c(O)cc(O)c3c(=O)cc(-c4ccccc4Cl)oc23)[C@H](O)C1 [alvocidib]
Procedure, shortened: (§1)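 To prepare the extract, K562 pellets were dounce-homogenised in PBS pH 7.4 with 1 mM MgCl2, giving crude material at 1 mg/mL protein. This was treated with 10 μM compound for 30 min, then heated in aliquots for 3 min over 48°C-58°C before pooling and addition of NP-40 to 0.5% at 4°C. Centrifugation at 21,000xg for 90 min left soluble protein in the supernatant, which TMTpro 16plex LC-MS/MS quantified with equalised channel sums. Results are log-two fold changes in thermal stability compared with solvent controls, from duplicates.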

Tubastatin A = compound: CN1CCc2c(c3ccccc3n2Cc2ccc(C(=O)NO)cc2)C1 [Tubastatin A]
Procedure, shortened: as §1

[1] = compound: CNC(=O)C1=CC=CC=C1NC2=NC(=NC=C2Cl)NC3=C(C=C(C=C3)N4CCOCC4)OC
Procedure, shortened: as §1

defactinib = compound: CNC(=O)c1ccc(Nc2ncc(C(F)(F)F)c(NCc3nccnc3N(C)S(C)(=O)=O)n2)cc1 [defactinib]
Procedure, shortened: as §1

[2] = compound: CNc1nc(-c2ccc3c(N)n[nH]c3c2)cc(N2C[C@@H](C(=O)NC3CCCCC3)CC[C@H]2C)n1
Procedure, shortened: as §1

encorafenib = compound: COC(=O)N[C@@H](C)CNc1nccc(-c2cn(C(C)C)nc2-c2cc(Cl)cc(NS(C)(=O)=O)c2F)n1 [encorafenib]
Procedure, shortened: as §1

[3] = compound: COC(=O)[C@H](CCSC)NC(=O)C1=C(C=C(C=C1)NC[C@H](CS)N)C2=CC=CC=C2
Procedure, shortened: as §1

alisertib = compound: COc1cc(Nc2ncc3c(n2)-c2ccc(Cl)cc2C(c2c(F)cccc2OC)=NC3)ccc1C(=O)O [alisertib]
Procedure, shortened: as §1

[4] = compound: COc1cc2nc(-c3cc(F)ccc3O)nc(N[C@@H]3CNC[C@H]3C(C)(C)O)c2cc1OC
Procedure, shortened: as §1

gefitinib = compound: COc1cc2ncnc(Nc3ccc(F)c(Cl)c3)c2cc1OCCCN1CCOCC1 [gefitinib]
Procedure, shortened: as §1

lapatinib = compound: CS(=O)(=O)CCNCc1ccc(-c2ccc3ncnc(Nc4ccc(OCc5cccc(F)c5)c(Cl)c4)c3c2)o1 [lapatinib]
Procedure, shortened: as §1

pictilisib = compound: CS(=O)(=O)N1CCN(Cc2cc3nc(-c4cccc5[nH]ncc45)nc(N4CCOCC4)c3s2)CC1 [pictilisib]
Procedure, shortened: as §1

crizotinib = compound: C[C@@H](Oc1cc(-c2cnn(C3CCNCC3)c2)cnc1N)c1c(Cl)ccc(F)c1Cl [crizotinib]
Procedure, shortened: as §1

[5] = compound: C[C@H](C1=CC=C(C=C1)C(=O)NC2=C3C=CNC3=NC=C2)N
Procedure, shortened: as §1

duvelisib = compound: C[C@H](Nc1ncnc2nc[nH]c12)c1cc2cccc(Cl)c2c(=O)n1-c1ccccc1 [duvelisib]
Procedure, shortened: as §1

gandotinib = compound: Cc1cc(Nc2cc(CN3CCOCC3)c3nc(C)c(Cc4ccc(Cl)cc4F)n3n2)n[nH]1 [gandotinib]
Procedure, shortened: as §1

tozasertib = compound: Cc1cc(Nc2cc(N3CCN(C)CC3)nc(Sc3ccc(NC(=O)C4CC4)cc3)n2)n[nH]1 [tozasertib]
Procedure, shortened: as §1

doramapimod = compound: Cc1ccc(-n2nc(C(C)(C)C)cc2NC(=O)Nc2ccc(OCCN3CCOCC3)c3ccccc23)cc1 [doramapimod]
Procedure, shortened: as §1

bafetinib = compound: Cc1ccc(NC(=O)c2ccc(CN3CC[C@H](N(C)C)C3)c(C(F)(F)F)c2)cc1Nc1nccc(-c2cncnc2)n1 [bafetinib]
Procedure, shortened: as §1

[6] = compound: Cc1cccc(CC(=O)N2CCc3c2ccc(-c2cn(C)c4ncnc(N)c24)c3F)n1
Procedure, shortened: as §1

Measured: log2 fold change

OPA1 isoform 2 (UniProt O60313)
inactive: alvocidib 0.012 | Tubastatin A 0.038 | [1] -0.032 | defactinib -0.013 | [2] -0.042 | encorafenib -0.017 | [3] 0.053 | alisertib 0.03 | [4] -0.041 | gefitinib -0.003 | lapatinib -0.017 | pictilisib 0.002 | crizotinib -0.096 | [5] -0.013 | duvelisib -0.002 | tozasertib 0.03 | doramapimod 0.023 | bafetinib -0.073 | [6] 0.048
active: gandotinib -0.248

NF1 (UniProt P21359)
inactive: alvocidib 0.03 | Tubastatin A -0.098 | [1] 0.029 | defactinib 0.012 | [2] 0.009 | encorafenib 0.026 | [3] -0.267 | alisertib 0.03 | [4] 0.006 | gefitinib 0.058 | lapatinib -0.034 | pictilisib -0.022 | crizotinib -0.075 | [5] -0.031 | duvelisib -0.001 | gandotinib -0.108 | tozasertib -0.014 | doramapimod -0.009 | bafetinib -0.041 | [6] 0.049

MSI2 (UniProt Q96DH6)
Chain of UniProt Q96DH6 (Q96DH6 whole entry, looked up): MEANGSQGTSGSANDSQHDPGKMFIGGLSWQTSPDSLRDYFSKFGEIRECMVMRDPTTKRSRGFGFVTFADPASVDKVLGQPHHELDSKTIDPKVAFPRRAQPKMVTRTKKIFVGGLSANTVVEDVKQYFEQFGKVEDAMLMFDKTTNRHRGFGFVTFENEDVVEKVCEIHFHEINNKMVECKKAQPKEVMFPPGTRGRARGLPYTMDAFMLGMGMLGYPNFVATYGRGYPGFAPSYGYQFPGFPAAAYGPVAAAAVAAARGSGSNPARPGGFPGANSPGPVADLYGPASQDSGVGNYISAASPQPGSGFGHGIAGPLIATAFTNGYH
active: doramapimod -0.23
inactive: alvocidib 0.035 | Tubastatin A -0.082 | [1] -0.04 | defactinib 0.076 | [2] -0.012 | encorafenib 0.144 | [3] -0.023 | alisertib 0.026 | [4] -0.012 | gefitinib -0.031 | lapatinib 0 | pictilisib -0.057 | crizotinib 0.036 | [5] 0.024 | duvelisib -0.052 | gandotinib -0.031 | tozasertib 0.01 | bafetinib -0.066 | [6] 0.07

NQO1 (UniProt P15559)
active: doramapimod -0.333 | [6] 0.262
inactive: alvocidib 0.007 | Tubastatin A -0.079 | [1] 0.068 | defactinib 0.003 | [2] -0.111 | encorafenib 0.043 | [3] 0.159 | alisertib -0.001 | [4] -0.042 | gefitinib 0.009 | lapatinib -0.055 | pictilisib -0.048 | crizotinib -0.04 | [5] -0.074 | duvelisib 0.012 | gandotinib 0.009 | tozasertib 0.022 | bafetinib -0.023

NEBL (UniProt O76041)
inactive: alvocidib 0.149 | Tubastatin A 0.022 | [1] -0.048 | defactinib 0.024 | [2] 0.043 | encorafenib -0.083 | [3] 0.015 | alisertib -0.134 | [4] -0.005 | gefitinib 0 | lapatinib 0.054 | pictilisib -0.046 | crizotinib 0.09 | [5] 0.106 | duvelisib 0.023 | gandotinib -0.204 | tozasertib 0.01 | doramapimod -0.006 | bafetinib -0.037 | [6] -0.076

OGFR (UniProt Q9NZT2)
inactive: alvocidib 0.022 | Tubastatin A -0.089 | [1] 0.002 | defactinib -0.015 | [2] -0.03 | encorafenib 0.02 | [3] 0.089 | alisertib -0.003 | [4] -0.003 | gefitinib -0.004 | lapatinib 0.014 | pictilisib -0.012 | crizotinib 0.052 | [5] 0.128 | duvelisib -0.008 | gandotinib -0.062 | tozasertib -0.043 | doramapimod -0.012 | bafetinib 0.043 | [6] -0.037

NDUFS1 isoform 2 (UniProt P28331)
inactive: alvocidib 0.008 | Tubastatin A -0.018 | [1] -0.024 | defactinib 0.028 | [2] 0.014 | encorafenib -0.011 | [3] 0.05 | alisertib 0.03 | [4] -0.025 | gefitinib -0.001 | lapatinib 0.023 | pictilisib -0.014 | crizotinib 0.034 | [5] 0.009 | duvelisib -0.01 | gandotinib -0.006 | tozasertib 0.03 | doramapimod 0.024 | bafetinib -0.013 | [6] -0.006

NEK9 (UniProt Q8TD19)
inactive: alvocidib -0.062 | Tubastatin A -0.062 | [1] 0.193 | defactinib 0.08 | [2] -0.009 | encorafenib -0.018 | [3] -0.008 | alisertib -0.048 | [4] -0.01 | gefitinib -0.039 | lapatinib -0.013 | pictilisib 0.039 | crizotinib 0.057 | [5] -0.092 | duvelisib 0.006 | gandotinib 0.108 | tozasertib 0.025 | doramapimod -0.033 | bafetinib 0.014 | [6] 0.019

NFATC1 (UniProt O95644)
Chain of UniProt O95644 (O95644 whole entry, looked up): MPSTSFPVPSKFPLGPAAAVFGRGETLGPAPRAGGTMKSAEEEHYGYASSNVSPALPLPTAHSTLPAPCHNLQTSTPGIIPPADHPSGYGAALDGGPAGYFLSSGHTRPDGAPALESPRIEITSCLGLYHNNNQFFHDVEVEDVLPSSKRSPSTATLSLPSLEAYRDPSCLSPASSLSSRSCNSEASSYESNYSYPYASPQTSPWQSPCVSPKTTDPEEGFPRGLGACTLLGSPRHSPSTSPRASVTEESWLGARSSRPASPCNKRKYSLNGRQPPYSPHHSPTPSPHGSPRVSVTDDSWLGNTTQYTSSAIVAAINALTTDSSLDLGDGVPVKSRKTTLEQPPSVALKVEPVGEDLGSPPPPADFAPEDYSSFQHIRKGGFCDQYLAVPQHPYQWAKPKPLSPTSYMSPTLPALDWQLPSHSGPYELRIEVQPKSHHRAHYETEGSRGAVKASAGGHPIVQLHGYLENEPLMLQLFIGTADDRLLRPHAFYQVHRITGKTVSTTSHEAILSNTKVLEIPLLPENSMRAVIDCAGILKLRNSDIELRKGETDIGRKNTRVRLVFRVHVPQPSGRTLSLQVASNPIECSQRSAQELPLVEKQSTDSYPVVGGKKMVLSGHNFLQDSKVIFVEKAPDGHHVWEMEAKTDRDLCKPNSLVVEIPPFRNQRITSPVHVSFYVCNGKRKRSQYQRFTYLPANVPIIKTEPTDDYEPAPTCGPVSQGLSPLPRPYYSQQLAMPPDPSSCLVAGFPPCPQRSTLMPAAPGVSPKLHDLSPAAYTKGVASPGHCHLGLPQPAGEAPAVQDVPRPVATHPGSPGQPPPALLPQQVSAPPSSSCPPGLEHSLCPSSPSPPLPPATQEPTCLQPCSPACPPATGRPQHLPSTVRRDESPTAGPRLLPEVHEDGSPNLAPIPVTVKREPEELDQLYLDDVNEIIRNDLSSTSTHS
inactive: alvocidib -0.024 | Tubastatin A -0.138 | [1] 0.124 | defactinib -0.012 | [2] -0.031 | encorafenib -0.071 | [3] 0.048 | alisertib -0.025 | [4] 0.001 | gefitinib 0.027 | lapatinib -0.003 | pictilisib -0.088 | crizotinib -0.111 | [5] -0.136 | duvelisib 0.007 | gandotinib 0.132 | tozasertib -0.002 | doramapimod 0.017 | bafetinib -0.043 | [6] 0.179

PANK4 (UniProt Q9NVE7)
Chain of UniProt Q9NVE7 (Q9NVE7 whole entry, looked up): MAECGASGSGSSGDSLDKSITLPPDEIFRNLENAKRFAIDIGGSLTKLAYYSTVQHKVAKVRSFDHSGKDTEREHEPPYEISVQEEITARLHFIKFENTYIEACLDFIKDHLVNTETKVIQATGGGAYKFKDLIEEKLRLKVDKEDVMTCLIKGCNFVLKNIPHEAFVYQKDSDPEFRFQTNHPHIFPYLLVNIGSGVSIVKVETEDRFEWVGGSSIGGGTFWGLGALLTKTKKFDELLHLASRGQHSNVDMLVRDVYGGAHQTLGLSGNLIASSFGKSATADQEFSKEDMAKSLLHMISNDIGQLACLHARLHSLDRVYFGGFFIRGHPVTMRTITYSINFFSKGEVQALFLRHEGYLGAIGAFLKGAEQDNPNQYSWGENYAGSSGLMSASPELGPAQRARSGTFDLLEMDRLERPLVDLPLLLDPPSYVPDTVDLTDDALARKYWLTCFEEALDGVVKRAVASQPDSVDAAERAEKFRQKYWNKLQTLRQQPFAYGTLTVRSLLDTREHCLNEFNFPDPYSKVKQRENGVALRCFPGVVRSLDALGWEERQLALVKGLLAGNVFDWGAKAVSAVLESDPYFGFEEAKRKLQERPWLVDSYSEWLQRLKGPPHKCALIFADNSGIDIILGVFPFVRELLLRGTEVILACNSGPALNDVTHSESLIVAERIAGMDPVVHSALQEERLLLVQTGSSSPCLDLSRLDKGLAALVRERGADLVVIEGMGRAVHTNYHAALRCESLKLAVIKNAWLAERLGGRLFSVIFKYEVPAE
inactive: alvocidib -0.009 | Tubastatin A -0.117 | [1] 0.018 | defactinib 0.01 | [2] 0.019 | encorafenib -0.011 | alisertib -0.028 | [4] 0.013 | gefitinib -0.017 | lapatinib -0.019 | pictilisib -0.037 | crizotinib -0.052 | [5] -0.049 | duvelisib -0.009 | gandotinib 0.125 | tozasertib 0.001 | doramapimod -0.001 | bafetinib -0.06 | [6] 0.022
active: [3] 0.498

PANK1 (UniProt Q8TE04)
Chain of UniProt Q8TE04 (Q8TE04 whole entry, looked up): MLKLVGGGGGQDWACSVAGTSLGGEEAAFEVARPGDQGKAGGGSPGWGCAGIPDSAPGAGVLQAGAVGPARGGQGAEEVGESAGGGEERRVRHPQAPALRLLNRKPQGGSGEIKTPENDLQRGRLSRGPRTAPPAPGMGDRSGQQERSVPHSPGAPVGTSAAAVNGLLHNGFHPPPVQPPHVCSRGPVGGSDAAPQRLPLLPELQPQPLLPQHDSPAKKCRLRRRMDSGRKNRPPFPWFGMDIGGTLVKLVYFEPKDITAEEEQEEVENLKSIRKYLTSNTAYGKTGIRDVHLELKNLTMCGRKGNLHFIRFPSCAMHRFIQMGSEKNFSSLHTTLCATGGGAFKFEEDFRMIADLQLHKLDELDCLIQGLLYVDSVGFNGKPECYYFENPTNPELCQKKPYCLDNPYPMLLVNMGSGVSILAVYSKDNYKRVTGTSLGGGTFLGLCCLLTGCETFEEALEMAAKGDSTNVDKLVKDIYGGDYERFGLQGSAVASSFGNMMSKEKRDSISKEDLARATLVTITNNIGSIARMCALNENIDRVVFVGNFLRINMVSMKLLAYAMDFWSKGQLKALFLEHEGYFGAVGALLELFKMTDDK
active: gandotinib -0.31
inactive: alvocidib 0.002 | Tubastatin A 0.025 | [1] 0.051 | defactinib -0.082 | [2] -0.076 | encorafenib 0.312 | [3] 0.173 | alisertib 0.001 | [4] -0.096 | gefitinib 0.072 | lapatinib -0.008 | pictilisib 0.151 | crizotinib -0.018 | [5] 0.106 | duvelisib 0.099 | tozasertib 0.069 | doramapimod 0.041 | bafetinib -0.062 | [6] -0.253

NUSAP1 (UniProt Q9BXS6)
Chain of UniProt Q9BXS6 (Q9BXS6 whole entry, looked up): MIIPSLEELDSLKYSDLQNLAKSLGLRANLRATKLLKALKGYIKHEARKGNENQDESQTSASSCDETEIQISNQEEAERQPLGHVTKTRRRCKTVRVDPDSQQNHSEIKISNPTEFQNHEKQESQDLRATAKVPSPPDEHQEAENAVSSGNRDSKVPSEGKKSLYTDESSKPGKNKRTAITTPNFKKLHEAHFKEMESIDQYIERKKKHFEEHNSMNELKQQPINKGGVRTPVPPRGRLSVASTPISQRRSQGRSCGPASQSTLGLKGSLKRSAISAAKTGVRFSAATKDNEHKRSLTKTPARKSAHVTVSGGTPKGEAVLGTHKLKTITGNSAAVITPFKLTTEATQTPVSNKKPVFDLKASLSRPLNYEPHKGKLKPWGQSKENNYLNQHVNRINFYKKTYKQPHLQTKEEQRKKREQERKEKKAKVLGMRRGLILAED
inactive: alvocidib -0.17 | Tubastatin A 0.029 | [1] -0.02 | defactinib 0.027 | [2] 0.07 | encorafenib 0.012 | [3] -0.028 | alisertib 0.01 | [4] -0.002 | gefitinib -0.012 | lapatinib -0.004 | pictilisib -0.018 | crizotinib 0.045 | duvelisib -0.022 | gandotinib 0.141 | tozasertib -0.001 | doramapimod -0.011 | bafetinib 0.008
active: [5] -0.334 | [6] 0.217

PAIP2 (UniProt Q9BPZ3)
Chain of UniProt Q9BPZ3 (Q9BPZ3 whole entry, looked up): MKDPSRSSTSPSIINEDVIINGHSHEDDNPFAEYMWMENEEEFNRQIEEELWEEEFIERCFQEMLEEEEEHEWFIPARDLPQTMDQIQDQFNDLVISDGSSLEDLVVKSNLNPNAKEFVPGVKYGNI
inactive: alvocidib 0.009 | Tubastatin A 0.045 | [1] -0.03 | defactinib -0.056 | [2] 0.037 | encorafenib -0.092 | [3] 0.071 | alisertib -0.038 | [4] -0.049 | gefitinib -0.019 | lapatinib 0.013 | pictilisib -0.036 | crizotinib 0.021 | [5] -0.008 | duvelisib -0.04 | gandotinib 0.022 | tozasertib 0.035 | doramapimod 0.043 | bafetinib 0.073 | [6] 0.02

NCAPD3 (UniProt P42695)
inactive: alvocidib -0.006 | Tubastatin A -0.224 | [1] 0.017 | defactinib 0.017 | [2] 0.013 | encorafenib 0.037 | [3] -0.018 | alisertib -0.017 | [4] 0 | gefitinib -0.002 | lapatinib -0.015 | pictilisib -0.009 | crizotinib -0.065 | [5] -0.013 | duvelisib -0.004 | gandotinib -0.099 | tozasertib -0.013 | doramapimod 0.02 | bafetinib -0.024 | [6] 0.047

PARD3 (UniProt Q8TEW0)
Chain of UniProt Q8TEW0 (Q8TEW0 whole entry, looked up): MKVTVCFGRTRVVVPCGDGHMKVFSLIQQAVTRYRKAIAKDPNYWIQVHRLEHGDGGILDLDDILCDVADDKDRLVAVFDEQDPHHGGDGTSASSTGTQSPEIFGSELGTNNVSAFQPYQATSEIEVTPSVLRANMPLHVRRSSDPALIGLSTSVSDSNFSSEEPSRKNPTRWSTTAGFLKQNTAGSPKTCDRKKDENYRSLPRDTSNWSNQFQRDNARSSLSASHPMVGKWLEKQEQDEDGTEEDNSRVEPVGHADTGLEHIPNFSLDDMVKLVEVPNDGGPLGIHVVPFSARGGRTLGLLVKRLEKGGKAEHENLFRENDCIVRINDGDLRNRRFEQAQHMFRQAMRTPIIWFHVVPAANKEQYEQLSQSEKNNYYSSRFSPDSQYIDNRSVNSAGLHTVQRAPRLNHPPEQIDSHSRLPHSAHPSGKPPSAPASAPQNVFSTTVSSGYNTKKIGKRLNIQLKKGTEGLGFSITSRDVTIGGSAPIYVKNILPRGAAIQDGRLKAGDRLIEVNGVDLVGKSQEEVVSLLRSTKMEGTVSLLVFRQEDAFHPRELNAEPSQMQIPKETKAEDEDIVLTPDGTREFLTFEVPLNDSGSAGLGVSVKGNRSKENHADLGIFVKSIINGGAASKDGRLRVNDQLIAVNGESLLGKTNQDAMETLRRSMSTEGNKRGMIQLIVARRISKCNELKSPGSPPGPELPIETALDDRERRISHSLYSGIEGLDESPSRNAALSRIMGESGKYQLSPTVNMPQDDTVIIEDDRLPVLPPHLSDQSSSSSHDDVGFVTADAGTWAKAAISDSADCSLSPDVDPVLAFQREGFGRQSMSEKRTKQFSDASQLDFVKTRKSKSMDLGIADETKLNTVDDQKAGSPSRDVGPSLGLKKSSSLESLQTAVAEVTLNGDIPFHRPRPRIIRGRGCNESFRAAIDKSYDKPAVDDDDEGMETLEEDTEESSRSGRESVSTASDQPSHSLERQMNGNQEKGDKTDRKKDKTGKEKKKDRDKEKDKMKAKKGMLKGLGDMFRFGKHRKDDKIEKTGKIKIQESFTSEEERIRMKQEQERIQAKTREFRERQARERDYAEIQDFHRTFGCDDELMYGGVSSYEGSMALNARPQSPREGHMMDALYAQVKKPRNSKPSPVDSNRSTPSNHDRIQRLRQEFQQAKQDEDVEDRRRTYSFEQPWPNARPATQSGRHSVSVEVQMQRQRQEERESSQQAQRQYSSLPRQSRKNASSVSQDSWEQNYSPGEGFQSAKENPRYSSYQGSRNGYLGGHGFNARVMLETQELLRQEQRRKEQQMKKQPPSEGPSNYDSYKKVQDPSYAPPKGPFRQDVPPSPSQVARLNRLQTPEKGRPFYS
inactive: alvocidib -0.035 | Tubastatin A -0.087 | [1] -0.021 | defactinib 0.144 | [2] -0.031 | encorafenib 0.007 | [3] 0.061 | alisertib -0.013 | gefitinib 0.04 | lapatinib -0.143 | pictilisib -0.155 | crizotinib -0.096 | [5] 0.014 | duvelisib -0.102 | gandotinib 0.122 | tozasertib 0.064 | doramapimod -0.058 | bafetinib -0.054 | [6] 0.069
active: [4] 0.438

ORC5 (UniProt O43913)
Chain of UniProt O43913 (O43913 whole entry, looked up): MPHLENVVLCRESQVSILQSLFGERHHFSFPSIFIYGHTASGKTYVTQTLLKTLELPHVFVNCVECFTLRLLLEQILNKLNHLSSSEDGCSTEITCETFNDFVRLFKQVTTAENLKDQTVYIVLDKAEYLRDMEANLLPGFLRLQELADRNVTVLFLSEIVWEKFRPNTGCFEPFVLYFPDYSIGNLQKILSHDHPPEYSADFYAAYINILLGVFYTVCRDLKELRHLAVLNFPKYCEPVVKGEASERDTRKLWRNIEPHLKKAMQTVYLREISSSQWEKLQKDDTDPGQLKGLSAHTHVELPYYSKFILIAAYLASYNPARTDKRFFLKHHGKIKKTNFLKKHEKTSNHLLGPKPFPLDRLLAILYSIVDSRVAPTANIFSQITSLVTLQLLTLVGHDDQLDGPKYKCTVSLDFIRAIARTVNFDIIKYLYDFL
inactive: alvocidib 0.001 | Tubastatin A -0.163 | [1] 0.001 | defactinib 0.062 | [2] -0.008 | encorafenib 0.049 | [3] 0.165 | alisertib -0.004 | [4] 0.006 | gefitinib -0.011 | lapatinib -0.014 | pictilisib -0.049 | crizotinib -0.137 | [5] -0.009 | duvelisib -0.016 | gandotinib -0.113 | tozasertib -0.023 | doramapimod 0.027 | bafetinib -0.069 | [6] 0.045
